Measured values published in PubChem BioAssay (NCI).
This is part of a sample that, as a whole, favours compounds with a hit. Of some 83,000 tested, about 20% had one in any assay.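 Plates (96-well) were seeded with cells, treated with compound at one concentration, and incubated for 48 hours before percent growth was determined.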 Active and inactive are the calls of the source. How the source made its calls: active means growth percent below 10; inactive means the rest.

Key:
Test in all cases: NCI-60 one-dose screen, 48 h (100 = growth as untreated, 0 = no growth, -100 = all killed)
Settings in all cases: 10 µM unless noted
[1] = tested on: BT-549 breast
[2] = tested on: MDA-MB-435 melanoma
[3] = tested on: SW-620 colon
[4] = tested on: MCF7 breast
[5] = tested on: HCT-116 colon
[6] = tested on: HCC-2998 colon
[7] = tested on: KM12 colon

Measured: growth

C#Cc1nc(C2=C(C)C(O)CC2)cs1 (configuration not stated)
inactive: [1] 119% | [2] 105% | [3] 121% | [4] 85.1% | [5] 111% | [6] 115% | [7] 63.9%

N#Cc1nc(-c2ccccc2)oc1S(=O)(=O)N1CCCCC1
inactive: [1] 85.7% | [2] 68% | [4] 29.2% | [5] 21.2% | [6] 105% | [7] 101%
active: [3] -12.8%

Cc1nc(-c2cc3ccccc3oc2=O)ccc1C(=O)/C=C/c1ccc(Cl)c(Cl)c1
inactive: [1] 108% | [2] 103% | [3] 101% | [4] 86.3% | [5] 103% | [6] 107% | [7] 103%

N#Cc1c(-c2ccc(Cl)cc2)nc2c(-c3ccccc3)c(Nc3ccccc3)nn2c1N
inactive: [1] 94.4% | [2] 58.7% | [3] 40.6% | [4] 47.9% | [5] 20.7% | [6] 90.7% | [7] 60%

NS(=O)(=O)c1cccc(Nc2nc(SCC(=O)c3ccc(Cl)cc3)nc3ccccc23)c1
inactive: [1] 26.1% | [2] 77.6% | [3] 79.3% | [4] 65.6% | [5] 76.4% | [6] 112% | [7] 71.7%

CCN(CC)c1ccc(C=O)c(OCc2cn(CC(=O)Nc3ccc(Cl)cc3)nn2)c1
inactive: [1] 81.4% | [2] 79.8% | [3] 85.6% | [4] 52.9% | [5] 47.3% | [6] 86.1% | [7] 70.4%

COc1ccc(/C=N/NC(=O)c2[nH]c3ccc(Br)cc3c2-c2ccccc2)s1
inactive: [3] 18.2% | [6] 26.8%
active: [1] -15.9% | [2] -21.4% | [4] 6.97% | [5] -19.9% | [7] 3.72%

Cn1cc(-c2cc(N)n3nc(-c4cn(C)c5ccc(Cl)cc45)cc3n2)c2cc(Cl)ccc21
inactive: [1] 117% | [2] 16.5% | [3] 14.6% | [4] 17.3% | [5] 75.5% | [6] 98.4% | [7] 60.1%

Clc1ccc(Cc2nnc3sc(-c4cccnc4)nn23)cc1
inactive: [1] 95.5% | [2] 101% | [3] 99.1% | [4] 88.7% | [5] 101% | [6] 105% | [7] 99.7%

Cc1nc(-c2cc3ccccc3oc2=O)ccc1C(=O)/C=C/c1ccc(N2CCOCC2)cc1
active: [2] -21.1%
inactive: [1] 76.9% | [3] 83.5% | [4] 51.6% | [5] 89.1% | [6] 83.9% | [7] 68.9%

Cc1ccc(-c2nc(C(Cl)Cl)nc3cc(-c4ccccc4)nn23)cc1
active: [3] -40.3% | [6] -55.8% | [7] -6.93%
inactive: [1] 53.6% | [2] 16.1% | [4] 25.4% | [5] 11.8%

Cn1cc(-c2cc(N)n3nc(-c4cn(C)c5ccc(Br)cc45)cc3n2)c2cc(Br)ccc21
active: [3] 1.21% | [4] 1.35%
inactive: [1] 105% | [2] 30.8% | [5] 57% | [6] 82.5% | [7] 64.8%

CC(C)(C)Nc1nc2c(OCCc3ccccc3)cccn2c1-c1ccc(Cl)cc1
active: [4] 0.0476% | [5] 8.63%
inactive: [1] 47.7% | [2] 19.2% | [3] 41% | [6] 24.7% | [7] 32.7%

Clc1ccc2c(NCCCn3ccnc3)c3oc4ccc(Cl)cc4c3nc2c1
inactive: [1] 88.1% | [2] 86.2% | [3] 57% | [4] 53.8% | [5] 81% | [6] 79% | [7] 87.6%

CC(=O)Oc1ccccc1C(=O)Nc1ccc(C(=O)/C=C/c2ccncc2)cc1
active: [3] 0.322% | [4] 2.69% | [5] -72.5% | [7] -31.9%
inactive: [1] 57.1% | [2] 18.2% | [6] 13.3%

C#Cc1nc(C2=C(C)C(=O)/C(=N/OC(C)=O)C2)cs1
inactive: [1] 95% | [2] 94.8% | [3] 110% | [4] 68.4% | [5] 78.4% | [6] 117% | [7] 46.8%

CCOc1ccc([C@H]2C(C(=O)c3ccc(Cl)cc3)C3(N[C@@H]2c2ccccc2)C(=O)Nc2ccc(Br)cc23)cc1 (some centres not stated)
active: [4] 9.08% | [5] 4.78% | [6] 0.672% | [7] -10.8%
inactive: [1] 71.9% | [2] 28.5% | [3] 24.6%

COc1cc(OC)c(C2SCC(=O)N2Nc2ncnc3ccccc23)cc1OC (configuration not stated)
inactive: [1] 105% | [2] 103% | [3] 105% | [4] 91.8% | [5] 107% | [6] 111% | [7] 107%

O=C(c1ccc(Cl)cc1)C1[C@H](c2ccc(Cl)cc2)[C@@H](c2ccccc2)NC12C(=O)Nc1ccc(Br)cc12 (some centres not stated)
inactive: [1] 61.4% | [2] 34.8% | [3] 36.3% | [4] 15.8% | [5] 13.2% | [6] 13.3% | [7] 15.3%

c1ccc(CNc2ncnc3ccc(-c4cnc5[nH]ncc5c4)cc23)cc1
inactive: [1] 62.2% | [2] 86.9% | [3] 72.9% | [4] 30.3% | [5] 80.1% | [6] 83.6% | [7] 84.9%

Nc1c(C(=O)Nc2ccc(C(F)(F)F)cc2)sc2nc(-c3cnccn3)cc(-c3cccs3)c12
active: [5] -62.1%
inactive: [1] 22.5% | [2] 95.4% | [3] 103% | [4] 75.8% | [6] 108% | [7] 95.6%

Cc1ccc(C(=O)Nc2cccc(C(F)(F)F)c2)cc1Nc1nc(-c2cnccn2)nc2c1cnn2C
inactive: [1] 143% | [2] 35.9% | [3] 58.4% | [4] 73.2% | [5] 35.6% | [6] 47.9% | [7] 56.6%

COc1cccc(N2CCN(c3ncnc4c3[nH]c3ccc(F)cc34)C[C@@H]2C)c1
active: [1] -97% | [2] -75.4% | [3] -3.32% | [4] 0.969% | [5] -35.9% | [7] -71%
inactive: [6] 16.7%

Fc1ccc(-c2nc(C(Cl)Cl)nc3cc(-c4ccccc4)nn23)cc1
inactive: [1] 52.3% | [4] 21.5%
active: [2] 3.93% | [3] -35.7% | [5] 5.36% | [6] -34.7% | [7] -12%

CN(C)CCCNc1c2ccccc2nc2c1oc1ccc(Cl)cc12
inactive: [1] 57.9% | [2] 33.5% | [5] 22.5% | [7] 25.5%
active: [3] 9.93% | [4] -25.7% | [6] -43.7%

O=C(N/N=C/c1ccco1)c1[nH]c2ccc(Br)cc2c1-c1ccccc1
active: [1] -17.1% | [2] 0.898% | [5] -12.9%
inactive: [3] 24.8% | [4] 10.7% | [6] 23% | [7] 12.8%
